# Laboratory results taken from PubChem BioAssay AID1456 (Vanderbilt High Throughput Screening Facility, 2008).
# The campaign covered roughly 190,000 compounds. About 4,100 (2.2%) were called active. The sample holds actives, similar compounds and a random draw of the others, so the mix is not that of the screen. Values without a mark were called inactive.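 How the source made its calls: active means thallium flux slope and its plate-corrected score both differing from the plate sample mean at a set confidence after two filtering rounds, in either direction; inactive means the rest.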
# Molecular target: Solute carrier family 12 member 5 (Homo sapiens) (UniProt Q9H2X9)
# Experiment: KCC2 cotransporter modulators, thallium flux, primary screen, cell-based, HEK293 KCC2, FluoZin-2 fluorescence, MLSMR (AID 1456);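 further: slope of fluorescence scaled to starting intensity during 10 to 20 s after thallium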
# Conditions: KCC2 cells, thallium flux FluoZin-2 fluorescence; at 10 µM
# Sequence of Solute carrier family 12 member 5 (Homo sapiens) (Q9H2X9 whole entry, looked up): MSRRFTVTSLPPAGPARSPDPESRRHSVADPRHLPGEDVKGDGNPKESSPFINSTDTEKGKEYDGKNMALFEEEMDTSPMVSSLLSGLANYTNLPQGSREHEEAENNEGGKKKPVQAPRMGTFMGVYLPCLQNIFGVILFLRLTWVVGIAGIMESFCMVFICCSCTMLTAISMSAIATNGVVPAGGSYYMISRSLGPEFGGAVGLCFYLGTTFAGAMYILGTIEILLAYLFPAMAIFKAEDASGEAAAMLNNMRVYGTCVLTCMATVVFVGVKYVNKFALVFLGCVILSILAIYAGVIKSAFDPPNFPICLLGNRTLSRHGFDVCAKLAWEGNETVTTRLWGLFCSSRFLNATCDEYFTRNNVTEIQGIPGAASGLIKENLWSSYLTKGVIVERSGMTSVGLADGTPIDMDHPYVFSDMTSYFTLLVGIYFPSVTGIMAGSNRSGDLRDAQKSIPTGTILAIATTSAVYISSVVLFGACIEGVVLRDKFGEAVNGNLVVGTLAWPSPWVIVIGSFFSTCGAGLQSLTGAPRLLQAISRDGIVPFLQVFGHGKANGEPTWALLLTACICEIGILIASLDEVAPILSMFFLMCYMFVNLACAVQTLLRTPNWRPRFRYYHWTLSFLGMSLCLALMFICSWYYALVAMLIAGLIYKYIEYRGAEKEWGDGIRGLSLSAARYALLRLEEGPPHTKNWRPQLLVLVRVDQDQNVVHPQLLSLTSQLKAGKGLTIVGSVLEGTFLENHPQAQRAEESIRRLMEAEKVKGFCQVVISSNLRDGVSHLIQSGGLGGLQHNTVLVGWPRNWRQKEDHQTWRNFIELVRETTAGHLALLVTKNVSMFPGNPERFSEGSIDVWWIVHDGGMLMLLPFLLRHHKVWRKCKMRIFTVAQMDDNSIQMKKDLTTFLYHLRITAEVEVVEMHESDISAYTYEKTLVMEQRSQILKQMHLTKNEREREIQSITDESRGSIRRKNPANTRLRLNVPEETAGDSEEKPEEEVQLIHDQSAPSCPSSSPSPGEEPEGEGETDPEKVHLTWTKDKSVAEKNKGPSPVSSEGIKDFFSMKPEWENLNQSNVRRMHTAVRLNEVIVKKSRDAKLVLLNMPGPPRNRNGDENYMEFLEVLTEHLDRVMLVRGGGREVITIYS
row,Structure (SMILES),B-score of Tl+ flux slope (higher = more flux/activation; lower = inhibition)
1,Cc1nc(SCc2ccc(F)cc2)c([N+](=O)[O-])[nH]1,-4.77 (active)
2,Cc1ccc(C(=O)NC(=S)NCc2cccnc2)cc1,1.21
3,CC(C)(C)c1cc(C(=O)NN)n(Cc2ccc(Cl)cc2Cl)n1,-0.315
4,CC(=O)c1c(C)[nH]c(=S)c(C#N)c1-c1ccc(F)cc1,0.0246
5,O=C(NC(Nc1nc2ccc([N+](=O)[O-])cc2s1)(C(F)(F)F)C(F)(F)F)c1ccccc1,18.8 (active)
6,Fc1ccc(Nc2nnns2)cc1,-0.138
7,O=C(C1CCN(c2nnc(-n3cccc3)s2)CC1)N1CCc2ccccc2C1,-3.67 (active)
8,O=C(Nn1c(SCc2ccc([N+](=O)[O-])cc2)nc2ccccc2c1=O)c1ccc(F)cc1,0.0971
9,COc1ccc(CCN2C(=O)CC(N3CCC(C(N)=O)CC3)C2=O)cc1OC (configuration not stated),0.129
10,O=C(Nc1cccc(C(F)(F)F)c1)c1ccc(N2CCNCC2)c([N+](=O)[O-])c1,1.31
11,Cc1cc(C)cc(NC(=O)Cn2cnc3c(nnn3Cc3ccc(F)cc3)c2=O)c1,0.19
12,O=c1c2c3c(sc2n(CCN2CCCC2)c(=O)n1Cc1ccccc1)CCCCC3,-0.146
13,CN(C(=O)CCn1c(=S)oc2ccccc21)C1CCCCC1,0.00441
14,Cc1ccc(Cc2nc(-c3cccc(C)c3)no2)cc1,-0.589
15,CN1CCN(c2ccc(CNS(=O)(=O)c3cccc(F)c3)cc2)CC1,-0.58
16,COc1ccc(CCN2C(=O)N(c3ccc(OC)cc3)C(=O)C2CC(=O)Nc2ccc(OC)cc2)cc1 (configuration not stated),0.0027
17,O=c1[nH]n(-c2cccc(Cl)c2)c2ncccc12,0.268
18,Cc1cccc(OCc2ccc(C(=O)Nc3ccc(F)cc3)cc2)c1,0.491
19,CCOC(=O)C1CCCN(C(=O)/C=C/c2ccc(OC)cc2)C1 (configuration not stated),-0.769
20,O=C(NC1CCN(Cc2ccccc2)CC1)c1c(F)cccc1F,-1.12
21,CSc1ncnc2sc(C)c(C)c12,8.38 (active)
22,COC(=O)c1scc(C)c1NC(=O)CSc1ccc(Cl)cc1,-1.21
23,O=C(CCc1ccccc1)NNC(=O)c1ccc(Br)cc1,-1.74
24,CCn1c(=O)cc(OCC(=O)NCCCN2CCN(c3cccc(Cl)c3)CC2)c2ccccc21,-4.58
25,N#Cc1c(-c2cccs2)nc(SCC(=O)c2ccc(Br)cc2)[nH]c1=O,-4.31

row,Structure (SMILES),B-score of Tl+ flux slope (higher = more flux/activation; lower = inhibition)
1,O=C(Nc1cccc(S(=O)(=O)NC2=NCCC2)c1)C1CCCCC1,0.665
2,CCOC(=O)C1C(c2ccc(Cl)cc2)NC(=S)NC1(O)C(F)(F)F (configuration not stated),1.75
3,O=C(c1cn(-c2ccccc2)nc1-c1cc2ccccc2oc1=O)N1CCOCC1,-0.172
4,COc1ccc(OCc2n[nH]c(=S)n2N)cc1,0.178
5,S=c1[nH]nc(NCCc2ccccc2)s1,-1.55
6,O=C(NC1CC1)c1ccc2c(c1)NC(=O)c1ccccc1S2,-0.0671
7,COc1ccc(N2C(=O)c3ccccc3NC2c2ccc(OC)c(CN3CCOCC3)c2)cc1 (configuration not stated),-0.152
8,CCC(C)NC(=O)C1c2ccccc2Oc2ccccc21 (configuration not stated),0.329
9,COc1cccc(-n2c(=S)[nH]c3c(oc4ccccc43)c2=O)c1,-2.03
10,CCN(CC(=O)Nc1cccc(S(N)(=O)=O)c1)Cc1nc2ccccc2c(=O)[nH]1,1.06
11,C=CCNC(=S)NNC(=O)COc1c(Cl)cc(Cl)cc1Cl,7.57 (active)
12,O=C(O)CS/C(=C\c1ccc(F)cc1)c1nc2ccccc2s1,-7.14 (active)
13,Cc1nc(COc2cccc(Cl)c2)sc1C(=O)/C=C/N(C)C,-0.976
14,CC(=O)Nc1nc(C)c(-c2csc(Nc3ccc(S(N)(=O)=O)cc3)n2)s1,0.404
15,O=C(NCc1cccs1)C1CCN(S(=O)(=O)c2ccc(Cl)cc2)CC1,-0.17
16,Cc1cc(NC(=O)OC(C)C)ccc1-c1ccc(NC(=O)OC(C)C)cc1C,-0.761
17,Cc1ccc(S(=O)(=O)N(C)CC(=O)OCC(=O)Nc2ccccc2)cc1,-1.25
18,COc1cc(NC(=O)c2ccccc2NS(=O)(=O)c2ccc(Cl)s2)cc(OC)c1,-5.32 (active)
19,O=c1c(-c2ccc3c(c2)OCCO3)c(C(F)(F)F)oc2cc(O)cc(O)c12,-2.89 (active)
20,CCOC(=O)NNC(=O)c1ccc(Cl)cc1,0.095
21,CCC(C)Cn1c(O)cc2nn(-c3nc4ccccc4s3)c(=O)c-2c1C (configuration not stated),5.85 (active)
22,COc1ccc(C)cc1S(=O)(=O)Nc1cccc(Cl)c1Cl,2.43 (active)
23,C=CCn1c(=S)sc2c(=O)[nH]c(C)nc21,-0.647
24,COC(=O)C1=C(C(=O)OC)C(c2cc([N+](=O)[O-])ccc2O)c2sc(=O)[nH]c2S1 (configuration not stated),-0.169
25,Cc1oc(-c2ccccc2F)nc1CS(=O)(=O)CC(=O)NCCCN(C)C1CCCCC1,-0.282

row,Structure (SMILES),B-score of Tl+ flux slope (higher = more flux/activation; lower = inhibition)
1,CC(C)Cc1nnc(NC(=O)CCC(=O)Nc2ccc3cn[nH]c3c2)s1,0.683
2,Cc1ccc(/C=C/C(=O)O)cc1S(=O)(=O)N1CCC(Cc2ccccc2)CC1,-2.01
3,CCOC(=O)C(=Cc1ccccc1OC)C(=O)OCC,-0.438
4,Cc1cc(F)ccc1NC(=O)C(C)n1c2ccccc2c2nc(=O)cc(C)n21 (configuration not stated),-0.013
5,Cc1ccc(Cl)c(OCC(=O)NN2CCN(C)CC2)c1,0.242
6,CCOc1ccc(NS(=O)(=O)c2ccc(C)c(C(N)=O)c2)cc1,-0.277
7,CCn1c(CN2C(=O)CSc3ccccc32)n[nH]c1=S,0.96
8,CC(=O)c1sc(NC(=O)CCCOc2ccccc2C)nc1C,0.355
9,CCOC(=O)CSc1nnc(CNc2nc(-c3ccccc3)cs2)n1C,-1.31
10,C=CCC(Nc1ccccc1)c1cccc(OC)c1OC (configuration not stated),-1.46
11,N#CCCCn1c(O)c(N=NC(=O)C(O)c2ccccc2)c2ccccc21 (configuration not stated),-0.218
12,O=C1/C(=C\c2ccsc2)NC(=S)N1c1ccccc1,11.5 (active)
13,Cc1cc(C(=O)NNC(=S)Nc2ccccc2C)cs1,4.58 (active)
14,Cc1cc(-c2csc(N)n2)c(C)n1Cc1ccccc1,1.01
15,N#Cc1nc(Cc2ccccc2)oc1NCCc1ccccc1,-4.49 (active)
16,CC(=O)NC(CC(=O)Nc1nccs1)c1ccccc1 (configuration not stated),0.0448
17,S=c1[nH]nc(-c2ccco2)n1/N=C/c1ccccc1,4.67
18,COc1ccc(-c2nn(C)c(=O)c3ccccc23)cc1CNC(=O)C1CCCCC1,-0.0309
19,CCOC(=O)N/N=C1\CC(C)S(=O)(=O)c2ccc(Cl)cc21 (configuration not stated),-0.00493
20,Cc1ccc(C(=O)Nc2nc(N)n(-c3ccccc3)n2)cc1,0.00295
21,Cc1cc(=O)[nH]c(SCC(=O)Nc2ccc(Br)cc2)n1,1.17
22,c1ccc(-c2nnc3n2NC(c2ccc4c(c2)OCO4)S3)cc1 (configuration not stated),17.9 (active)
23,CC(NC(=S)Nc1ccccc1)C(c1cccs1)N1CCOCC1 (configuration not stated),0.588
24,CCCc1nc2sc3c(c2c(=O)n1NC(=O)CCCl)CCCC3,-1.28
25,CCCCn1c(=S)[nH]c2ncccc2c1=O,49.5 (active)

row,Structure (SMILES),B-score of Tl+ flux slope (higher = more flux/activation; lower = inhibition)
1,COc1cc2c(cc1OC)C(/C=C/c1ccco1)=NCC2,-1.64
2,CN1CCN(c2ncc3c(n2)CC(c2ccccc2F)CC3=O)CC1 (configuration not stated),-1.12
3,O=C(CN1CCN(C/C=C/c2ccccc2)CC1)Nc1ccc(F)cc1F,0.952
4,O=C(NCCCn1ccnc1)C(=O)NCC1OCCN1S(=O)(=O)c1cc(F)ccc1F (configuration not stated),-0.0662
5,CC1CCCN(S(=O)(=O)c2ccc(C(=O)Nc3nnc(-c4ccncc4)o3)cc2)C1 (configuration not stated),-0.0172
6,C/C(=N\Nc1cccc(C(=O)O)c1)c1ccc2c(c1)Nc1ccccc1S2,-3.29
7,CCC(C)NC(=O)CN(C1CCCCC1)S(C)(=O)=O (configuration not stated),0.0328
8,CCOC(=O)C1CCN(CCC(=O)Nc2cccc(C)c2)CC1,0.406
9,O=C(COC(=O)c1ccc(S(=O)(=O)Nc2ccccc2)cc1)NCC1CCCO1 (configuration not stated),0.0831
10,COc1ccc2[nH]c(=S)cc(C)c2c1,13.9 (active)
11,O=C(Nc1cn(-c2ccccc2)nc1-c1ccccc1)c1ccccc1,-1.74
12,C=CCNC(=S)N/N=C/c1ccc(C)s1,14 (active)
13,CCOC(=O)CSc1nc(C)c(Oc2ccc(Cl)cc2Cl)c(=O)[nH]1,-0.98
14,C/C(=N\NC(=O)c1cccnc1)c1ccc(-n2ccnc2)cc1,0.898
15,O=C(CCn1nnc2ccccc2c1=O)N[C@@H](Cc1c[nH]c2ccccc12)C(=O)O,0.807
16,COc1cc(OC)c(OC)cc1/C=N/Nc1ncnc2c1[nH]c1ccc(C)cc12,-1.07
17,O=C(Nc1nnc(-c2ccco2)o1)c1ccc(S(=O)(=O)N2CCOCC2)cc1,-0.75
18,O=C1CC(Cc2ccc(Cl)cc2)C(=O)N1c1cc(Cl)ccn1 (configuration not stated),-1.2
19,COc1ccc(-c2nc(CS(=O)CC(=O)N3CCc4ccccc4C3)c(C)o2)cc1 (configuration not stated),-6.3 (active)
20,COc1ccc(C(=O)Nc2cccc(S(C)(=O)=O)c2)cc1,-0.0335
21,Cc1cccc(CSc2nc3c(c(=O)n2C)SCC3)c1,-0.478
22,CS(=O)(=O)N(CC(=O)N1CCN(c2ccc(F)cc2)CC1)C1CCCCC1,-3.33 (active)
